A selection: hits, their analogues and other compounds. The true share with any hit is near 0.79%.
AMA1 RON2 block: inhibitors of Plasmodium falciparum AMA1-RON2 interaction; AlphaScreen AMA1-biotinylated RON2 peptide binding; Potency, µM (series often up to 58.2 µM), actives largely listed as inhibitors; 0.2% of 360,000 active; AID 720542; note: nearly all actives have a fitted effect of over 45% in size
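AMA1 (3D7) with his tag at 25 nM final met compounds first, then biotinylated RON2 peptide at 25 nM; detection used donor plus acceptor beads, 10 µg/mL apiece, read by AlphaScreen after 30 min at room temperature.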
AmpC no deterg: AmpC beta-lactamase inhibition without detergent | P00811 | AmpC nitrocefin hydrolysis, absorbance 480 nm, 0.0001% Triton | Potency, µM (highest dose often 57.1 µM), actives largely listed as inhibitors | 0.52% of 330,000 active | AID 485341; note: nearly all actives have a fitted effect of over 20% in size
Target sequence (P00811 whole entry, looked up): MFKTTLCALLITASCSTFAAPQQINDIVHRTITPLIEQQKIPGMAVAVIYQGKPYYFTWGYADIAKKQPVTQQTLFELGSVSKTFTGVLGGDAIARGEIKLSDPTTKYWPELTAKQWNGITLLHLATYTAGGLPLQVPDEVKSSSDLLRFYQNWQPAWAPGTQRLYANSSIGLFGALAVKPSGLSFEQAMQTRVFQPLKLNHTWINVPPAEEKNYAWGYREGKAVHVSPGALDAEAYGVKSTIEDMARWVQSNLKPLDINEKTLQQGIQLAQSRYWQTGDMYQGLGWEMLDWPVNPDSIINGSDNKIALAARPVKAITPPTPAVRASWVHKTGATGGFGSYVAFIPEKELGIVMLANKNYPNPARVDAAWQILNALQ
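AmpC (5.3 nM in the dispensed reagent) in 20 mM phosphate pH 7.0 with 0.01% (detergent screen) or 0.0001% Triton X-100 was preincubated with compounds for 15 min at room temperature. Nitrocefin was then added from an 800 uM solution, and hydrolysis was followed at 480 nm.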
AmpC detergent: inhibitors of E. coli AmpC beta-lactamase with detergent. AmpC hydrolysis of nitrocefin, absorbance 480 nm, 0.01% Triton. P00811. Potency, µM (doses to about 114 µM), actives largely listed as inhibitors. 0.041% of 370,000 active; note: nearly all actives have a fitted effect of over 25% in size
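AmpC (5.3 nM in the dispensed reagent) in 20 mM phosphate pH 7.0 with 0.01% (detergent screen) or 0.0001% Triton X-100 was preincubated with compounds for 15 min at room temperature. Nitrocefin was then added from an 800 uM solution, and hydrolysis was followed at 480 nm.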
RE007 growth inh: less growth of the S. pombe RE007 Vpr strain. Potency, µM (top dose mostly 92.2 µM), actives largely listed as inhibitors. 0.21% of 360,000 active. AID 651644. S. pombe RE007 Vpr strain, BacTiter-Glo ATP luminescence, 24 h; active = well fitted falling curve with a large enough effect; inconclusive = small, poorly fitted or top-dose-only effect; inactive = no such curve, though single readings can be large or run the other way; note: nearly all actives have a fitted effect of over 50% in size
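Fission yeast RE007 carrying one integrated HIV-1 vpr copy, seeded at OD 0.01 in PMG+AL medium with 23 nL pinned compound. Grown 24 h at 30 degrees; viability read by BacTiter-Glo luminescence after 5 min.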
Hits are given with their value; - = inactive; ? = inconclusive; . = no result shown; [ ] = another dose, or the depositor's remark. Unless noted, calls come from the whole dose curve; as a rule, active = well fitted curve in the direction sought with a large enough effect; inconclusive = small, poorly fitted or top-dose-only effect, or another doubt; inactive = no such curve, though single readings can be large; an effect the other way counts as inactive or inconclusive.

SMILES | AMA1 RON2 block | AmpC no deterg | AmpC detergent | RE007 growth inh
Cc1ccccc1NC(=O)Cn1c(=O)n(Cc2ccc3c(c2)OCO3)c(=O)c2ccc(C(=O)NC3CCCCC3)cc21 | . | . | - | .
CCCC(=O)Nc1c(C(=O)OCC)[nH]c2ccccc12 | - | 20µM | - | -
Cc1cc(C(=O)N2CCN(c3ccccc3)CC2)c2c(C)nn(-c3cccc(F)c3)c2n1 | . | . | - | .
CCCSc1nc2c(cnn2-c2ccc(Cl)cc2)c(=O)[nH]1 | - | - | ? | -
S=c1[nH]nc(-c2cc(-c3ccco3)[nH]n2)n1-c1cccc2ccccc12 | - | 17.8µM | - | -
Cc1cccc(NS(=O)(=O)c2ccc(Cl)c(C(=O)Nc3ccccc3C)c2)c1 | . | . | - | .
O=C(Nc1ccc2oc(-c3ccccc3F)nc2c1)c1ccc2c(c1)OCCO2 | 8.4µM | - | - | -
CCc1c(C)nc2[nH]nc(-c3ccccc3C)n2c1=O | - | 0.28µM | - | -
O=C(Nc1ccc(Cl)cc1Cl)c1cc(S(=O)(=O)N2CCc3ccccc32)ccc1F | . | . | - | .
CCC(C)NCCOc1ccc(C)cc1[N+](=O)[O-] (configuration not stated) | - | - | - | -
O=C(OCn1ncc(Cl)c(Cl)c1=O)c1cccc(C(F)(F)F)c1 | ? | - | - | 45µM
COc1cc(OC)c(NC(=O)c2cn(C3CCCC3)c(=O)c3c2c2ccccc2n3C)cc1Cl | . | . | - | .
N#Cc1c(-c2c(Cl)cccc2Cl)noc1/C=C/Nc1ccc(C(=O)O)cc1 | - | 18µM | - | -
COc1ccc(CN2C(=O)NC(=O)/C(=C/c3ccoc3)C2=O)cc1 | - | 10µM | - | -
O=C1CC(C(=O)Nc2ccc(C(=O)N3CCOCC3)cc2)C2(CCCCC2)O1 (configuration not stated) | - | 5.01µM | - | -
O=c1c2ccccc2c(-c2ccc(O)cc2)nn1-c1cccc(C(F)(F)F)c1 | - | 17.8µM | - | .
O=C(Cn1c(=O)n(Cc2ccc(F)cc2)c(=O)c2sc3ccccc3c21)Nc1ccc(F)cc1F | . | . | - | .
CC12CC3(C)CC(C)(C1)CC(NC(=O)N1CCCC1)(C2)C3 | - | - | - | 3.5µM
Cc1ccc(Cl)cc1Nc1nn2c(=O)c3ccc(C(=O)NC4CCCCC4)cc3nc2s1 | . | . | - | .
C/C(CC(=O)Nc1ccc(Cl)cc1Cl)=N\NC(=O)c1ccco1 | - | 7.9µM | - | -
CCN(CC)c1ccc(NC(=O)Nc2ccc(C(C)=O)cc2)cc1 | - | 0.28µM | - | -
COc1cc2c(cc1NCc1ccc3c(c1)OCO3)oc1ccccc12 | 32µM | - | - | -
O=C(CCc1ccccc1)NNC(=S)NC(=O)c1ccccc1 | - | - | - | ?
N=C1/C(=C/c2ccc(-c3cccc(C(=O)O)c3)o2)C(=O)N=C2SC=C(c3ccccc3)N12 | ? | - | 50.1µM | -
O=C1CC(N(O)C2CC(=O)N(Cc3ccccc3)C2=O)C(=O)N1Cc1ccccc1 (configuration not stated) | - | - | - | 45µM
SMILES | AMA1 RON2 block | AmpC no deterg | AmpC detergent | RE007 growth inh
Cc1nc2ccccc2nc1N/N=C/c1ccc(O)cc1 | - | - | - | -
O=C(CSc1nc2ccc(NC(=O)c3ccccc3C(=O)O)cc2s1)Nc1ccc(F)c([N+](=O)[O-])c1 | - | 17.8µM | - | -
N/C(Cc1ccc(Cl)cc1Cl)=N\OC(=O)c1cccs1 | - | 0.316µM | - | 17.8µM
CC(C)C1C(=O)N(Cc2cn(CCC3OCCO3)nn2)CCS(=O)(=O)N1Cc1ccc(-c2cccc(N(C)C)c2)cc1 (configuration not stated) | 18µM | . | . | -
COc1cc(NC(=O)CSc2nc3ccccc3cc2C)c(C(=O)O)cc1OC | - | - | - | -
O=C1CCCN1CCC1CCN(C2CC(=O)N(c3ccc(F)cc3)C2=O)CC1 (configuration not stated) | - | . | - | 32µM
Cc1ccc(NS(=O)(=O)c2ccc3[nH]c4c(c3c2)CCCCC4)cc1 | . | . | - | .
Cc1cc(C)c(S(=O)(=O)N2CCN(Cc3ccc4c(c3)OCO4)CC2)cc1C | . | . | - | .
O=C(CCN1C(=O)C2C3C=CC(C4CC34)C2C1=O)Oc1ccc(Br)cc1 (configuration not stated) | - | - | - | -
O=c1[nH]c2ccc(Cl)cc2c(-c2ccccc2)c1SC(=S)N1CCCCC1 | - | 10µM | - | -
Cc1ccc(NC(=O)c2cccc(NC(=O)N3CCSc4ncccc43)c2)cc1Cl | . | . | - | .
COc1ccc(NC(=O)C2=C(C)Nc3nc(SCc4ccccc4)nn3C2c2cc(OC)ccc2OC)cc1 (configuration not stated) | . | . | - | .
COc1ccc(CNC(=O)CN2C(=O)CSc3ccc(S(=O)(=O)N4CCC(C)CC4)cc32)cc1 | . | . | - | .
O=C1S/C(=C/c2ccccc2)C(=O)N1CC(O)Cn1c2ccccc2c2ccccc21 (configuration not stated) | - | 16µM | - | -

High-throughput results from PubChem.
